Outcome data for one compound are collected here from PubChem BioAssay AID1037 (National Center for Advancing Translational Sciences (NCATS), 2008).

Calls of active or inactive are those of the source. The call rests on the fitted dose curve.

The nature of the assay: NSCLC 2 Cell Viability Secondary Assay for qHTS Assay for Epigenetic Modulators. To be noted: NSCLC 2 viability, MTS absorbance, 4 days. An excerpt:
NIH Molecular Libraries Screening Centers Network [MLSCN] NIH Chemical Genomics Center [NCGC] MLSCN Grant: 1 X01 MH079860-01 Assay Provider: Elisabeth D. Martinez, University of Texas SW Medical Center NCGC Assay Overview: This secondary assay characterizes selected actives identified in the qHTS of the Locus Derepression (LDR) assay (PubChem AID 597). The LDR assay detects the derepression of a GFP reporter that is stably integrated in a region of the genome of murine c127i mammary cells that is presumably silenced. Compounds that cause derepression of the locus to express GFP are identified by enumerating GFP positive cells using a laser-scanning microplate cytometer. […] NSCLC 2 cell viability was measured using Cell Titer 96 AQueous One (Promega), an assay which detects the ability of metabolically active cells to reduce a tetrazolium salt substrate (MTS), into a soluble formazan product that can be measured by colorimetry.
NCGC Assay Protocol Summary NSCLC 2 cells were plated in 96-well flat bottom tissue culture dishes (Corning) and grown overnight at 37 C and 5% CO2, then treated with compounds, incubated 4 days, and assayed for viability using the Cell Titer 96 AQueous One kit (Promega) according to the manufacturer's protocol. Absorbance at 490 nm and 650 nm (reference) was measured by a Spectra Max (Molecular Devices). […]
Background: Quantitative high-throughput screening tests each substance at several concentrations.

Consider `CN1CSC(=S)N(C)C1`, for which the call was inactive.
